# Results: PubChem BioAssay (EPA / NIEHS)
# Results filed as inconclusive are left out. The source holds several records for some structures; these can differ, active in one and inactive in another. Activity calls are given as the source filed them. How the source made its calls, unless noted: active means hit-call score of the fitted dose curve at least 0.9, where 1 is the maximum; inactive means score below 0.9.
# Legend:
# [1] = BSK_4H_Eotaxin3: BioMAP Diversity Plus: 4H Assay for Eotaxin 3 Biomarker Activity (AID 2283000); settings: primary human endothelial cells (HUVEC); actives raise or lower the signal;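 on outcome: CCL26 protein level quantified by ELISA in parallel with SRB cytotoxicity check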
# Procedure, shortened: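 Chemicals were added to human umbilical vein endothelium cultures, and Eotaxin-3 was quantified by ELISA at 24 h. Values were derived by bidirectional fitting with DMSO serving as negative control and activity baseline.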
# [2] = target: human Peroxisome Proliferator-activated Receptor alpha (PPARa), PPARA (gene 5465) (UniProt Q07869); experiment: ATG_PPARa_TRANS: Attagene TRANS-FACTORIAL HepG2 Assay for human Peroxisome Proliferator-activated Receptor alpha (PPARa) (AID 2283001; active means hit-call score of the fitted dose curve at least 0.9, where 1 is the maximum)
# Procedure, shortened: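 Read-out is fluorescence of reporter cDNA fragments resolved by capillary electrophoresis after RT-PCR. Human HepG2 liver cells carried transfected PPARa-Gal4 chimera and GAL4-UAS reporter units, treated 24 h; activity scored as increase over DMSO.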
# [3] = target: human Peroxisome Proliferator-activated Receptor delta (PPARd), PPARD (gene 5467) (UniProt Q03181); experiment: ATG_PPARd_TRANS: Attagene TRANS-FACTORIAL HepG2 Assay for human Peroxisome Proliferator-activated Receptor delta (PPARd) (AID 2283002; active means hit-call score of the fitted dose curve at least 0.9, where 1 is the maximum)
# Procedure, shortened: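 Read-out is induced reporter mRNA, quantified by RT-PCR with fluorescent labelling and capillary electrophoresis after 24 h dosing. Cells are HepG2 transiently carrying multiple GAL4-UAS reporter units driven by exogenous NR-GAL4 chimeras; DMSO serves as baseline.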
# [4] = read-out: Intercellular Adhesion Molecule 1 (ICAM1), ICAM1 (gene 3383); experiment: BSK_3C_ICAM1: BioMAP Diversity Plus: 3C Assay for Intercellular Adhesion Molecule 1 (ICAM1) Biomarker Activity (AID 2283003); settings: primary human endothelial cells (HUVEC); actives raise or lower the signal
# Procedure, shortened: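 ICAM-1 levels measured by ELISA after HUVEC cultures in the 3C system had been dosed for 24 h. Gain or loss of signal relative to DMSO was fitted in both directions.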
# [5] = BSK_3C_Proliferation: Cell Proliferation Assessment in the BioMAP Diversity Plus: 3C Assay (AID 2283006); settings: primary human endothelial cells (HUVEC);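 on AC50: potency may reflect either rise or fall in cell number versus DMSO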
# Procedure, shortened: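 Read-out is total protein by SRB absorbance at 560 nm, taken as a proxy for relative cell number. Primary human umbilical vein endothelium cultured below confluence was dosed for 48 h, TCA-fixed and SRB-stained; curves were fitted bidirectionally versus DMSO.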
# [6] = target: Peroxisome proliferator-activated receptor gamma (Homo sapiens) (UniProt P37231); experiment: ATG_PPARg_TRANS: Attagene TRANS-FACTORIAL HepG2 Assay for human Peroxisome Proliferator-activated Receptor-gamma (PPARg) (AID 2283007; active means hit-call score of the fitted dose curve at least 0.9, where 1 is the maximum)
# Procedure, shortened: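 Twenty-four hours after chemical dosing of transiently transfected HepG2 cells, isolated RNA was converted to cDNA, reporter sequences amplified and 6-FAM-labelled, then HpaI-digested and analysed by capillary electrophoresis. Signal increase against DMSO was fitted.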
# [7] = target: Nuclear receptor subfamily 1 group I member 2 (Homo sapiens) (UniProt O75469); experiment: ATG_PXR_TRANS: Attagene TRANS-FACTORIAL HepG2 Assay for human Pregnane X Receptor (PXR) (AID 2283008; active means hit-call score of the fitted dose curve at least 0.9, where 1 is the maximum)
# Procedure, shortened: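 HepG2 cells transiently transfected with GAL4-UAS reporter units and PXR-Gal4 chimera, exposed 24 h. Reporter mRNA quantified by RT-PCR, fluorescent labelling, HpaI digestion and capillary electrophoresis; gain of signal vs DMSO.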
# [8] = target: human Retinoic Acid Receptor gamma (RARg), RARG (gene 5916) (UniProt P13631); experiment: ATG_RARg_TRANS: Attagene TRANS-FACTORIAL HepG2 Assay for human Retinoic Acid Receptor gamma (RARg) (AID 2283009; active means hit-call score of the fitted dose curve at least 0.9, where 1 is the maximum)
# Procedure, shortened: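 Transient transfection of HepG2 with multi-reporter constructs, then 24 h chemical treatment. Total RNA isolated, reverse-transcribed, PCR-amplified, fluorescently labelled and resolved by capillary electrophoresis; activity scored as mRNA induction versus DMSO.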
# [9] = target: human RAR-related Orphan Receptor beta (RORb), RORB (gene 6096) (UniProt Q92753); experiment: ATG_RORb_TRANS: Attagene TRANS-FACTORIAL HepG2 Assay for human RAR-related Orphan Receptor beta (RORb) (AID 2283010; active means hit-call score of the fitted dose curve at least 0.9, where 1 is the maximum)
# Procedure, shortened: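 Readout is reporter-gene mRNA induction, detected as fluorescence after RT-PCR and capillary electrophoresis, fitted for gain of signal against DMSO controls. Transiently transfected HepG2 liver cells carrying GAL4-UAS reporter constructs were treated for 24 hours.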
# [10] = target: Retinoic acid receptor RXR-alpha (Homo sapiens) (UniProt P19793); experiment: ATG_RXRa_TRANS: Attagene TRANS-FACTORIAL HepG2 Assay for human Retinoid X Receptor alpha (RXRa) (AID 2283012; active means hit-call score of the fitted dose curve at least 0.9, where 1 is the maximum)
# Procedure, shortened: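 Transient transfection of human HepG2 with multiple GAL4-UAS reporter constructs; 24 h compound exposure; total RNA isolated, reverse-transcribed, PCR-amplified, 6-FAM labelled, HpaI-cut, resolved by capillary electrophoresis. Positive-direction fit versus DMSO.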
# [11] = target: human Retinoid X Receptor beta (RXRb), RXRB (gene 6257) (UniProt P28702); experiment: ATG_RXRb_TRANS: Attagene TRANS-FACTORIAL HepG2 Assay for human Retinoid X Receptor beta (RXRb) (AID 2283013; active means hit-call score of the fitted dose curve at least 0.9, where 1 is the maximum)
# Procedure, shortened: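 Transfect HepG2 with GAL4-UAS multi-reporter constructs (chimeric NR-Gal4, TRANS format); dose compound 24 h; isolate RNA, RT-PCR, FAM primer extension, HpaI digest; quantify by capillary electrophoresis; positive direction vs DMSO.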
# [12] = target: human Thyroid Receptor alpha (THRa1), THRA (gene 7067) (UniProt P10827); experiment: ATG_THRa1_TRANS: Attagene TRANS-FACTORIAL HepG2 Assay for human Thyroid Receptor alpha (THRa1) (AID 2283014; active means hit-call score of the fitted dose curve at least 0.9, where 1 is the maximum)
# Procedure, shortened: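 Reporter transcript induction, read by capillary electrophoresis of 6-FAM-labelled RT-PCR products, reflects activity of a transfected THRa1-Gal4 fusion in HepG2 liver cells. Cells were dosed for 24 h; activity was fitted in the positive direction against DMSO.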
# [13] = read-out: Interleukin-1 alpha (IL1a), IL1A (gene 3552); experiment: BSK_BE3C_IL1a: BioMAP Diversity Plus: BE3C Assay for Interleukin-1 alpha (IL1a) Biomarker Activity (AID 2283016); settings: primary human bronchial epithelial cells; actives raise or lower the signal
# Procedure, shortened: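 BE3C primary human bronchial epithelium; cpd 24 h; IL-1a by ELISA; bidirectional fit vs DMSO; parallel SRB (0.1% SRB, 10% TCA fix, 560 nm) for cytotoxicity.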
# [14] = read-out: Monocyte Chemoattractant Protein-1 (MCP1), CCL2 (gene 6347); experiment: BSK_3C_MCP1: BioMAP Diversity Plus: 3C Assay for Monocyte Chemoattractant Protein-1 (MCP1) Biomarker Activity (AID 2283017); settings: primary human endothelial cells (HUVEC); actives raise or lower the signal
# Procedure, shortened: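 ELISA read-out of MCP-1 from human umbilical vein endothelial cell cultures harvested 24 h post-dosing. Gain or loss of signal was fitted relative to DMSO.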
# [15] = read-out: Human Leukocyte Antigen - DR isotype (HLADR), HLA-DRA (gene 3122); experiment: BSK_3C_HLADR: BioMAP Diversity Plus: 3C Assay for Human Leukocyte Antigen - DR isotype (HLADR) Biomarker Activity (AID 2283019); settings: primary human endothelial cells (HUVEC); actives raise or lower the signal;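 on outcome: ELISA of cell-surface HLA-DR on HUVEC 24 h after dosing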
# Procedure, shortened: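 ELISA readout of surface HLA-DR on human umbilical vein endothelium, taken 24 h after chemical treatment. Gain- and loss-of-signal were both fitted relative to DMSO.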
# [16] = target: human Retinoic Acid Receptor beta (RARb), RARB (gene 5915) (UniProt P10826); experiment: ATG_RARb_TRANS: Attagene TRANS-FACTORIAL HepG2 Assay for human Retinoic Acid Receptor beta (AID 2283004; active means hit-call score of the fitted dose curve at least 0.9, where 1 is the maximum)
# Procedure, shortened: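 Transient transfection of HepG2 with multiple reporter units → chemical dosing, 24 h → total RNA isolation → RT with oligo(dT) → reporter-specific PCR, 6-FAM primer extension, HpaI digest → capillary electrophoresis. Positive direction vs DMSO control.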
# [17] = target: human RAR-related Orphan Receptor gamma (RORg), RORC (gene 6097) (UniProt P51449); experiment: ATG_RORg_TRANS: Attagene TRANS-FACTORIAL HepG2 Assay for human RAR-related Orphan Receptor gamma (RORg) (AID 2283011; active means hit-call score of the fitted dose curve at least 0.9, where 1 is the maximum;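 on AC50: potency for induction of reporter transcripts above DMSO so activators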)
# Procedure, shortened: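 First, HepG2 liver cells were transfected with GAL4-UAS-driven reporter constructs and the RORg-Gal4 fusion. Next, they were treated with chemical for 24 h. Finally, reporter mRNA was quantified by RT-PCR and capillary electrophoresis, with upward activity fitted against DMSO.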
# [18] = target: Retinoic acid receptor alpha (Homo sapiens) (UniProt P10276); experiment: ATG_RARa_TRANS: Attagene TRANS-FACTORIAL HepG2 Assay for human Retinoic Acid Receptor alpha (RARa) (AID 2283005; active means hit-call score of the fitted dose curve at least 0.9, where 1 is the maximum)
# Procedure, shortened: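 Reporter transcripts, measured by RT-PCR with fluorescent labeling and capillary electrophoresis after 24 h dosing, reflect activity of an exogenous human RARa–GAL4 fusion in transiently transfected HepG2. Fitted for increase relative to DMSO.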
# [19] = read-out: Monocyte Chemoattractant Protein-1 (MCP1), CCL2 (gene 6347); experiment: BSK_4H_MCP1: BioMAP Diversity Plus: 4H Assay for Monocyte Chemoattractant Protein-1 (MCP1) Biomarker Activity (AID 2283018); settings: primary human endothelial cells (HUVEC); actives raise or lower the signal
# Procedure, shortened: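 ELISA read-out of MCP-1 from human vascular endothelial primary cells taken at 24 hours after compound exposure. Activity was fitted in both directions relative to DMSO, which served as negative control.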
# [20] = read-out: E-selectin (Homo sapiens) (UniProt P16581); experiment: BSK_3C_Eselectin: BioMAP Diversity Plus: 3C Assay for Eselectin Biomarker Activity (AID 2283015); settings: primary human endothelial cells (HUVEC); actives raise or lower the signal;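 further: cell surface E-selectin protein quantified by ELISA 24 h after dosing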
# Procedure, shortened: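 ELISA read-out of E-selectin on endothelial monolayers after 24 h chemical treatment. Human umbilical vein primary cells served as the system, with DMSO defining baseline activity for bidirectional fitting.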
# Chain of human Peroxisome Proliferator-activated Receptor alpha (PPARa), PPARA (gene 5465) (Q07869 whole entry, looked up, the tested form may be a part): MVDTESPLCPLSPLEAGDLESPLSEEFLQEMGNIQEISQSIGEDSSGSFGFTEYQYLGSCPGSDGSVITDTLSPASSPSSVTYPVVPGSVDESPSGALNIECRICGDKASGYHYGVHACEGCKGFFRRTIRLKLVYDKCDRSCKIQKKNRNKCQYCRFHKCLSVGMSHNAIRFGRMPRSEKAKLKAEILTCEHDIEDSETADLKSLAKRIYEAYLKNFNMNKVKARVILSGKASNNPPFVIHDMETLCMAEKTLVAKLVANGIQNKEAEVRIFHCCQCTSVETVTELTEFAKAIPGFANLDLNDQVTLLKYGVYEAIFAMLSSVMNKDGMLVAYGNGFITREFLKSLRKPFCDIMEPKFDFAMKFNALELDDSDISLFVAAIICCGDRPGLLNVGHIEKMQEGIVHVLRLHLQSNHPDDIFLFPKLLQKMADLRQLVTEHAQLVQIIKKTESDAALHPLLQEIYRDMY
# Chain of human RAR-related Orphan Receptor beta (RORb), RORB (gene 6096) (Q92753 whole entry, looked up, the tested form may be a part): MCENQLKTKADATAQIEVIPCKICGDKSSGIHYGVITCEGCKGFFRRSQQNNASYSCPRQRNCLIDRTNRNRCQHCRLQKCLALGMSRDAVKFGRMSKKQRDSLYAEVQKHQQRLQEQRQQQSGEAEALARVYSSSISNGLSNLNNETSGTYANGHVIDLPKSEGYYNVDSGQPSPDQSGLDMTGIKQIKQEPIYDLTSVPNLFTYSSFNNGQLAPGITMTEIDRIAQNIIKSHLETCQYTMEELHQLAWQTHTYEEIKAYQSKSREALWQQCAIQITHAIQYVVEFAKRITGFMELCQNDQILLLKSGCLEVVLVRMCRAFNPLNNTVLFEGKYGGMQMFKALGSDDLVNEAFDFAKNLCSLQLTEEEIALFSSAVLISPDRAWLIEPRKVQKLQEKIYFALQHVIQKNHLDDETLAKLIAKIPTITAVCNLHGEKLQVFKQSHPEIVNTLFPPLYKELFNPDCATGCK
# Chain of human Retinoic Acid Receptor beta (RARb), RARB (gene 5915) (P10826 whole entry, looked up): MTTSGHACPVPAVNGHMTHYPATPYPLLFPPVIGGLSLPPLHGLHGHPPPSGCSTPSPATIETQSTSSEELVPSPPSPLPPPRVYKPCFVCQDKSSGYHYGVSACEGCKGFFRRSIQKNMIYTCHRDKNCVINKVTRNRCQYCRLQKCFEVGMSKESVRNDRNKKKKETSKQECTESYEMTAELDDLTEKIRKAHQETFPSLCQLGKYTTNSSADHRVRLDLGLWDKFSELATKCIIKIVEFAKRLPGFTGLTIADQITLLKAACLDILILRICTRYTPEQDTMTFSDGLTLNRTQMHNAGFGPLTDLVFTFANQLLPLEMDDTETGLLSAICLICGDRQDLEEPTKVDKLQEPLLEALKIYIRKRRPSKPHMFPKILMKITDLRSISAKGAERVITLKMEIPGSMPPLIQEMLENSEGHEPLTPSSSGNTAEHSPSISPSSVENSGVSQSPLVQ
# Chain of Nuclear receptor subfamily 1 group I member 2 (Homo sapiens) (O75469 whole entry, looked up, the tested form may be a part): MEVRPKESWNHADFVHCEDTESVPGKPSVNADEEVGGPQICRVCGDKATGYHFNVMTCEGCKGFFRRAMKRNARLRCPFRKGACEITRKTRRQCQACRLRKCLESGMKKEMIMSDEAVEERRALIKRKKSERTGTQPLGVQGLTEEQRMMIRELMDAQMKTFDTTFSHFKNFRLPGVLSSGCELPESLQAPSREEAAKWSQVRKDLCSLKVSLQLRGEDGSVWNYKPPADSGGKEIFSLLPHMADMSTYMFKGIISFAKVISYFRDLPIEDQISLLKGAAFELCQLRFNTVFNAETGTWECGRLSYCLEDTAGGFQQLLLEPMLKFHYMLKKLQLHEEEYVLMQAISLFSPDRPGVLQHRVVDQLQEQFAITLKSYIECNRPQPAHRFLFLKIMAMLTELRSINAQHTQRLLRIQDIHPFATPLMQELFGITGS
# Chain of Retinoic acid receptor RXR-alpha (Homo sapiens) (P19793 whole entry, looked up, the tested form may be a part): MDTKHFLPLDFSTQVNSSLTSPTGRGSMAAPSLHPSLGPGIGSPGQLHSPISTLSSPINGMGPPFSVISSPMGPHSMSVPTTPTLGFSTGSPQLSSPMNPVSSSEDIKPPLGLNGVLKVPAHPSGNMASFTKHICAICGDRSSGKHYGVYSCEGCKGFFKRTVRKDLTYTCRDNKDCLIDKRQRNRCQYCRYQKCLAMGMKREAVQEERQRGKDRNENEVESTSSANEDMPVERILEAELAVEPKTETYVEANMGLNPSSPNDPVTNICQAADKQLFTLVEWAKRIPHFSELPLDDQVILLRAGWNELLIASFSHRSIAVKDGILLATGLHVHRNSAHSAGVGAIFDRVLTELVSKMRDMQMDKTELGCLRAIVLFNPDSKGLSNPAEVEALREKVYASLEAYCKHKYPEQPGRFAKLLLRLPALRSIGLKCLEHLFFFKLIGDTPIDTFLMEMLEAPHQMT
# Chain of human Peroxisome Proliferator-activated Receptor delta (PPARd), PPARD (gene 5467) (Q03181 whole entry, looked up, the tested form may be a part): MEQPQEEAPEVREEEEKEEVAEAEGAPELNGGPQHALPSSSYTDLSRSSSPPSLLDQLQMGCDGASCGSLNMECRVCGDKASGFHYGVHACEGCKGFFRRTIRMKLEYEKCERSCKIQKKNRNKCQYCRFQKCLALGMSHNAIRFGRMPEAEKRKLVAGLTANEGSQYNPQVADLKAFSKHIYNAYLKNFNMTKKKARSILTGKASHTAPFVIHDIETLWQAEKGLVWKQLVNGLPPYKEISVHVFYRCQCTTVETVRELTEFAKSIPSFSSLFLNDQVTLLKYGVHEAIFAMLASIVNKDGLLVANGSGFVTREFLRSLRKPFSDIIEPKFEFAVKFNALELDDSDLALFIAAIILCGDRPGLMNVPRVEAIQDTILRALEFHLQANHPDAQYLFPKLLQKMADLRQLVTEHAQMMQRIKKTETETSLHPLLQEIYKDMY
# Chain of human Thyroid Receptor alpha (THRa1), THRA (gene 7067) (P10827 whole entry, looked up, the tested form may be a part): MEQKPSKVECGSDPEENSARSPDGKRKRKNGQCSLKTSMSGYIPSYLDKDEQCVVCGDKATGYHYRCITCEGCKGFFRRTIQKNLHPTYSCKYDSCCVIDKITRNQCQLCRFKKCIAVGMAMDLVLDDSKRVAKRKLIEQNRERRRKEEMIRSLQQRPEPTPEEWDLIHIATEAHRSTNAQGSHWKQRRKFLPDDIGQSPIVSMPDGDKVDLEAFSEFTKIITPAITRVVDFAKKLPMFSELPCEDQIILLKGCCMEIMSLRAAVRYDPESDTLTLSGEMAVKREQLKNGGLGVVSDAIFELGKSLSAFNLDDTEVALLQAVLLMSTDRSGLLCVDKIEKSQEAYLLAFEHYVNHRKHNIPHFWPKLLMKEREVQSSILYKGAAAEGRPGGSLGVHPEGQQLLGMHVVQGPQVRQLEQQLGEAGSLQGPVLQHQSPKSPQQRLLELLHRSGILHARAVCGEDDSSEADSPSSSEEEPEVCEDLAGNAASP
# Chain of human Retinoic Acid Receptor gamma (RARg), RARG (gene 5916) (P13631 whole entry, looked up): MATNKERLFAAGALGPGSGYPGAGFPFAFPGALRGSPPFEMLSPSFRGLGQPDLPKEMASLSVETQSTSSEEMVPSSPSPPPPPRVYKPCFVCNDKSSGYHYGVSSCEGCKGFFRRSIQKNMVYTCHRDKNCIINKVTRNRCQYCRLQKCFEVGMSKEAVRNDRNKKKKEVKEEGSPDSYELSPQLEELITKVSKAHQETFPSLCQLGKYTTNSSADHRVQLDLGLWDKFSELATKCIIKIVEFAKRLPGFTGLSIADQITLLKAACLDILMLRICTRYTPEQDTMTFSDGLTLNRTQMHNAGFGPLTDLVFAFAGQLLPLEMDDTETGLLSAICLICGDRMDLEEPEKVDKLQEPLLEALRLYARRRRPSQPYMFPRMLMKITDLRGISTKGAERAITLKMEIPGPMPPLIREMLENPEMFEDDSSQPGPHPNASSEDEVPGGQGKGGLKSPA
# Chain of human RAR-related Orphan Receptor gamma (RORg), RORC (gene 6097) (P51449 whole entry, looked up, the tested form may be a part): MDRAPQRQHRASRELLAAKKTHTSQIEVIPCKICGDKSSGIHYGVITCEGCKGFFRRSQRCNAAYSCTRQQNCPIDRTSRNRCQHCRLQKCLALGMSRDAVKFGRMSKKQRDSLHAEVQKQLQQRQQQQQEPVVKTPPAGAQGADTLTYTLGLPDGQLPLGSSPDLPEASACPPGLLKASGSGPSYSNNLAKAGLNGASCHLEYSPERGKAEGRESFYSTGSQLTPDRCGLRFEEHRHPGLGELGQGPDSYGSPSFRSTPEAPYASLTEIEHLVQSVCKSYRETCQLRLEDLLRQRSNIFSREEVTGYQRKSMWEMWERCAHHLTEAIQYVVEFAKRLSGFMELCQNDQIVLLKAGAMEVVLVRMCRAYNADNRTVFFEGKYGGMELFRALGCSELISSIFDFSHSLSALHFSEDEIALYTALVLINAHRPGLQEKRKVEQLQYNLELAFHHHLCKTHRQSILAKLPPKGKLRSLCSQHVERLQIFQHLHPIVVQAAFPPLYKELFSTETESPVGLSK
# Chain of Peroxisome proliferator-activated receptor gamma (Homo sapiens) (P37231 whole entry, looked up): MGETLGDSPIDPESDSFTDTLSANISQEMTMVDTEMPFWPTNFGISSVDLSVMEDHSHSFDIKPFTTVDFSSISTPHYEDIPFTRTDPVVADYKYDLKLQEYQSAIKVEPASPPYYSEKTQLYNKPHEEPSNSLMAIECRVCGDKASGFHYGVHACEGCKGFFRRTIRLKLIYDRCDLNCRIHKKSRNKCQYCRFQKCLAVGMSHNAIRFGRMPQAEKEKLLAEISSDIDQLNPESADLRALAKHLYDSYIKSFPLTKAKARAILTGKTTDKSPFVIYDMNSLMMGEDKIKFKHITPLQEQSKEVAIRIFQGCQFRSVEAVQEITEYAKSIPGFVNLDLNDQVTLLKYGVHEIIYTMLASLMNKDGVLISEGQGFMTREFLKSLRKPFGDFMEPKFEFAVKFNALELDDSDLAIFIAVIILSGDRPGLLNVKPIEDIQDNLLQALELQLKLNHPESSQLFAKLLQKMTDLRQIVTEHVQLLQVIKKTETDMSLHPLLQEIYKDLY
smiles,measurement,setting,value
c1ccc2c(c1)[nH]c1ccccc12,outcome,[1],inactive
same,outcome,[2],inactive
same,outcome,[3],inactive
same,outcome,[4],inactive
same,AC50,[5],9.38 µM (active)
same,outcome,[5],inactive
same,outcome,[6],inactive
same,AC50,[7],27.4 µM (active)
same,outcome,[8],inactive
same,outcome,[9],inactive
same,outcome,[10],inactive
same,outcome,[11],inactive
same,outcome,[12],inactive
same,outcome,[13],inactive
same,outcome,[14],inactive
same,outcome,[15],inactive
C=CC(=O)OCCCCCCCC(C)C,outcome,[1],inactive
same,outcome,[2],inactive
same,outcome,[3],inactive
same,outcome,[4],inactive
same,AC50,[5],9.67 µM (active)
same,AC50,[6],27.1 µM (active)
same,outcome,[7],inactive
same,outcome,[10],inactive
same,outcome,[11],inactive
same,AC50,[13],0.719 µM (active)
same,outcome,[14],inactive
Nc1cccc(N)n1,outcome,[1],inactive
same,outcome,[2],inactive
same,outcome,[3],inactive
same,outcome,[4],inactive
same,outcome,[16],inactive
same,outcome,[5],inactive
same,outcome,[6],inactive
same,outcome,[7],inactive
same,outcome,[17],inactive
same,outcome,[11],inactive
same,outcome,[13],inactive
same,outcome,[14],inactive
same,outcome,[15],inactive
CCOC(=O)C1=NN(c2ccc(Cl)cc2Cl)C(C)(C(=O)OCC)C1 (stereo not drawn),outcome,[1],inactive
same,outcome,[2],inactive
same,outcome,[3],inactive
same,outcome,[4],inactive
same,outcome,[16],inactive
same,outcome,[5],inactive
same,AC50,[7],10.1 µM (active)
same,outcome,[8],inactive
same,outcome,[10],inactive
same,outcome,[12],inactive
same,outcome,[13],inactive
same,outcome,[14],inactive
same,outcome,[15],inactive
CCOC(=O)/C=C\C(=O)OCC,outcome,[1],inactive
same,outcome,[3],inactive
same,outcome,[4],inactive
same,outcome,[16],inactive
same,outcome,[18],inactive
same,outcome,[5],inactive
same,AC50,[6],9.4 µM (active)
same,outcome,[7],inactive
same,outcome,[9],inactive
same,outcome,[17],inactive
same,outcome,[10],inactive
same,outcome,[13],inactive
same,outcome,[14],inactive
same,outcome,[19],inactive
Cc1ccc([N+](=O)[O-])cc1N,outcome,[1],inactive
same,outcome,[2],inactive
same,outcome,[4],inactive
same,outcome,[5],inactive
same,outcome,[6],inactive
same,outcome,[7],inactive
same,outcome,[9],inactive
same,AC50,[17],25.7 µM (active)
same,outcome,[11],inactive
same,outcome,[12],inactive
same,outcome,[13],inactive
same,outcome,[14],inactive
CC(c1cc(C(C)(C)C)cc(C(C)(C)C)c1O)c1cc(C(C)(C)C)cc(C(C)(C)C)c1O,AC50,[1],1.65 µM (active)
same,outcome,[2],inactive
same,outcome,[3],inactive
same,outcome,[4],inactive
same,outcome,[16],inactive
same,outcome,[18],inactive
same,AC50,[5],5.09 µM (active)
same,AC50,[7],0.0816 µM (active)
same,outcome,[9],inactive
same,outcome,[10],inactive
same,AC50,[11],1.83 µM (active)
same,outcome,[12],inactive
same,outcome,[13],inactive
same,outcome,[14],inactive
same,outcome,[19],inactive
CC(C)C(=O)OCCc1ccccc1,outcome,[1],inactive
same,outcome,[3],inactive
same,outcome,[4],inactive
same,outcome,[16],inactive
same,outcome,[5],inactive
same,outcome,[7],inactive
same,outcome,[8],inactive
same,outcome,[9],inactive
same,outcome,[12],inactive
same,outcome,[20],inactive
same,outcome,[13],inactive
same,outcome,[14],inactive
c1ccc2sc(SSN3CCOCC3)nc2c1,AC50,[1],5.26 µM (active)
same,outcome,[2],inactive
same,AC50,[4],20 µM (active)
same,AC50,[5],0.828 µM (active)
same,AC50,[6],23.2 µM (active)
same,AC50,[7],45.3 µM (active)
same,outcome,[11],inactive
same,outcome,[12],inactive
same,outcome,[13],inactive
same,AC50,[14],14.2 µM (active)
same,AC50,[19],4.41 µM (active)
same,AC50,[15],5.37 µM (active)
